From PubChem BioAssay AID651718 (The Scripps Research Institute Molecular Screening Center, 2012) come the findings set out here.

The inhibition is the drop in the measured response relative to a control, in per cent.

Screen size: about 360,000 compounds; about 2,700 (0.75%) were called active. No stated cut-off is given here; in the data, active means inhibition above about 4.5%; inactive means the rest. Only a selection was taken, and actives are over-represented in it overall.

The subject of this assay is Methionine sulfoxide reductase A (Bos taurus). Description: inhibition of methionine sulfoxide reductase A – biochemical, absorbance, bovine, HTS, primary screen (AID 651718).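 Further: 0% = vehicle wells with enzyme and 100% = reference inhibitor wells.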 The conditions noted are these: purified bovine MsrA, absorbance read-out; at 15.5 µM; stronger effect = higher value.
As to `CN(Cc1ccccc1)C(=O)[C@@H]1CCCN1C(=O)[C@@H]1CCCN1C(=O)c1c(F)cccc1F`, the inhibition was 1.12% (inactive). The result for `Cn1c(=O)c2c(SCC(=O)N3CCOCC3)nc(C3CC3)nc2n(C)c1=O` reads -0.05% (inactive); that for `S=c1[nH]nc(-c2ccccc2)n1/N=C/c1c[nH]c2ccccc12`, 5.73% (active). Consider `COC(=O)C1=C(C(=O)OC)C2C=C(C(C)C)C1C(=O)C2(C)O` (centres undefined), for which the inhibition was 0.16% (inactive). The result for `CC(=O)c1ccc(S(=O)(=O)N2CCN(c3nc4c(C)c(C)ccc4cc3C#N)CC2)cc1` reads 0.77% (inactive); that for `Cc1ccc(C(=O)N/N=C/c2sc(=O)n(Cc3cccc(C(=O)O)c3)c2Cl)cc1`, 6.02% (active); that for `CN1C(=O)C(Br)(Br)CC1c1cccnc1` (centres undefined), 1.57% (inactive).

Consider `COc1ccc(CCNC(=O)CCc2ccccc2O)cc1OC`, for which the inhibition was -1.41% (inactive).

In the case of `CC(=O)Nc1ccc2c3c(ccc([N+](=O)[O-])c13)CC2`, the inhibition is 0.76% (inactive).

As for `Cc1c(C)n2c(SCC(=O)N3CCCC3)nnc2[nH]c1=O`, the inhibition is -0.57% (inactive). The result for `COc1cc(C2CC(=O)N3CN(Cc4ccccc4)CSC3=C2C#N)ccc1OCc1ccccc1` (centres undefined) reads 0.9% (inactive). With `Cc1c(C(=O)N2CCCc3ccccc32)oc2ccccc12`, the inhibition was 10.3% (active). Under `CCCCC(=O)Nc1ccccc1N1CCN(c2ccc(F)cc2)CC1` stands -1.12% (inactive); under `COc1ccc(-c2ccc3c(n2)CCCN3S(=O)(=O)c2ccc(C)cc2)cc1`, 1.35% (inactive).

Consider `Cc1ccc2nc(-c3ccc(CN4CCC(n5cc(-c6ccccc6)[nH]c5=O)CC4)cc3)c(-c3ccccc3)nc2c1`, for which the inhibition is 1.47% (inactive). The result for `O=C(O)c1ccc(N/N=C/c2ccc3ncccc3c2)cc1` reads 5.15% (active); that for `C[C@H](O)[C@@H]1C(=O)N2CCc3c([nH]c4c(-c5ccc6c(c5)OCO6)cccc34)[C@@H]2C[C@@H]1N(C)C(=O)c1ccco1`, -0.82% (inactive). For the molecule `Brc1ccc(COCCc2cn(Cc3ccccc3)c3ccccc23)cc1`, the inhibition was -0.08% (inactive).

For the molecule `O=C(COC(=O)/C=C/c1cn(-c2ccccc2)nc1-c1cccnc1)Nc1ccc(Cl)cc1Cl`, the inhibition is 0.05% (inactive).

Regarding `O=C(NCc1ccccc1)[C@H]1CCCN1C(=O)[C@@H]1CCCN1C(=O)c1ccc(Cl)cc1Cl`, the inhibition was -0.17% (inactive). In the case of `CCN(c1ccccc1)S(=O)(=O)c1ccc2[nH]c(=O)[nH]c2c1`, the inhibition was 2.53% (inactive). For `Cc1occc1C(=O)N/N=C/c1ccc(-c2cccc([N+](=O)[O-])c2)o1`, the inhibition is 4.99% (active). The result for `CCC(C(=O)OC)n1cnc2scc(-c3ccc(C)cc3)c2c1=O` (centres undefined) reads 2.62% (inactive); that for `Cc1cc(C)c(S(=O)(=O)NCC(c2ccc3c(c2)OCO3)N2CCOCC2)c(C)c1` (centres undefined), -0.85% (inactive); that for `Cc1ccc(C(=O)Nc2ccccc2-c2ccccc2)cc1S(=O)(=O)Nc1ccccc1`, 4.76% (active).

For `COC(=O)[C@]12C[C@H](CC(=O)NCCCCc3ccccc3)C(=O)N(Cc3ccc4c(c3)OCO4)C1=C[C@H](C(C)(C)C)O[C@@H]2C`, the inhibition was 1.75% (inactive). Under `COc1ccc(/C=C2\SC(=O)N(CCC(=O)NC3CCS(=O)(=O)C3)C2=O)cc1` (centres undefined) stands 7.15% (active); under `CN(C)c1nc(N)nc(CSc2ccccn2)n1`, 0.24% (inactive).

With `COc1ccc(SSc2ccc(OC)cc2C(=O)O)c(C(=O)O)c1`, the inhibition was 3.29% (inactive). The result for `CN(Cc1ccccc1)C(=O)c1ccc(NC2=NC3CS(=O)(=O)CC3S2)cc1` (centres undefined) reads 1.72% (inactive); that for `Cn1c(=NC(=O)c2ccco2)sc2cccc(F)c21`, 4.22% (inactive).

With `Cc1ccc(S(=O)(=O)Nc2nc(C)cc(N/N=C/c3ccc(O)cc3)n2)cc1`, the inhibition was 9.28% (active). In the case of `CCc1n[nH]c(=S)n1/N=C/c1c[nH]c2ccc(Br)cc12`, the inhibition was 0.05% (inactive). `Brc1cc(/C=N/n2cnnc2)oc1Br`: the inhibition was 2.05% (inactive). Under `Cc1ccc(N)cc1CN1CCN(c2ncc(Cc3ccccc3)cn2)CC1` stands -0.75% (inactive); under `Cc1cccc(CN2CCN(C3CN(Cc4cn(Cc5cc(C)cc(C)c5)nn4)S(=O)(=O)C3)CC2)c1` (centres undefined), -0.09% (inactive); under `COc1ccc(C(=O)CSc2nc(C)cc(C)n2)cc1[N+](=O)[O-]`, 11.2% (active). The result for `CCOc1ccccc1/C=N/NC(=O)CNC(=O)COc1ccccc1` reads 0.86% (inactive); that for `COC(=O)C(C(=O)OC)c1ccccc1NS(=O)(=O)c1cccc2ccccc12`, -0.65% (inactive); that for `Cc1cc(C(=O)N/N=C/c2ccc(N3CCOCC3)cc2)c(C)o1`, 5.02% (active). As for `CCCC(=O)N1CCC1(C)C(=O)NS(=O)(=O)c1ccc(Cl)cc1` (centres undefined), the inhibition is -0.68% (inactive). On to `CC(=O)C1=C(C)NC(C)=C(C(C)=O)C1c1cn(-c2ccccc2)nc1-c1cccs1`, for which the inhibition was 1.65% (inactive). The result for `Cc1c(C=O)c2ccccc2n1CC(=O)O` reads 2.23% (inactive); that for `Cc1ccc(S(=O)(=O)N(C)c2ccc(OCC(=O)NC3=NCCS3)cc2)cc1`, -0.97% (inactive); that for `O=C(/C=C/Sc1ncn[nH]1)c1ccc(Cl)cc1`, 5.19% (active). For `CCc1ccc(Oc2coc3cc(OC(=O)c4cc5ccccc5oc4=O)ccc3c2=O)cc1`, the inhibition is 1.04% (inactive).

`O=C(NCc1ccccc1)[C@H]1CCCN1C(=O)[C@H]1CCCN1C(=O)c1cc(F)cc(F)c1`: the inhibition is 0.16% (inactive). The result for `O=C(NCc1ccccc1)[C@@H]1CCCN1C(=O)[C@@H](NS(=O)(=O)c1ccc(F)cc1F)C1CCCCC1` reads 0.41% (inactive). The result for `C[N+](C)(C)CCOP(=O)([O-])OC[C@H](O)CO` reads 0.34% (inactive); that for `COc1ccc(CN2CCNC(=O)C2CC(=O)N(C)Cc2ccccn2)cc1OC` (centres undefined), -0.62% (inactive). The result for `CCOC(=O)C1=C(C(=O)OCC)C2N(Cc3ccc(C#N)cc3)c3ccccc3[C@@]23C[C@@H](C(=O)OC)N(S(=O)(=O)c2ccc(F)cc2)C3=N1` (some centres undefined) reads 1.03% (inactive); that for `COc1ccc(C2/C(=C(/O)c3ccccc3)C(=O)C(=O)N2c2ncccn2)cc1OC` (centres undefined), 1.66% (inactive).

As for `Cn1c(=O)c2c(nc(N/N=C/c3cccs3)n2Cc2ccc(Br)cc2)n(C)c1=O`, the inhibition was -0.37% (inactive). In the case of `COc1ccccc1C(=O)N/C(=C/c1ccco1)C(=O)Nc1ccc(C(=O)O)cc1`, the inhibition is 3.68% (inactive). As for `O=C(COC(=O)COc1cc(Cl)c(Cl)cc1Cl)NC1CC1`, the inhibition was 3.33% (inactive).

`CC(C)[C@H]1COCCS(=O)(=O)N1Cc1ccccc1-c1cccc2c1sc1ccccc12`: the inhibition was 1.34% (inactive). Under `COC(=O)Nc1nc2ccc(C(=O)C3CC3)cc2[nH]1` stands 1.54% (inactive). Under `O=C(C(=O)N1CCC(CNC(=O)c2cccnc2Cl)CC1)c1cccs1` stands 0.64% (inactive); under `O=C(N/N=C/C=C/c1ccco1)c1cccs1`, 5.18% (active).
